Measurements as given in the supplement of paper PMC7156485.

These compounds were tested on TDF (assay: H1.0 immunofluorescence intensity relative to DMSO (% of DMSO); higher = stronger H1.0 induction, active = 120 or more). Conditions: concentration: 10 µM; 24 h.
In short: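 Cell number or H1.0 nuclear intensity appears as percent of the plate control, based on the median of replicates. Measurements came from HCC1569 and TDF cells exposed in triplicate to compounds at 10 µM for 24 h at 37 °C, then imaged in six fields per well at ×10. Positional effects were smoothed out of HCC1569 values.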
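Further: TDF is a line of transformed human dermal fibroblasts of mesenchymal origin.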

H1.0 immunofluorescence intensity, inactive:
CC(C(=O)O)c1ccc(CC2CCCC2=O)cc1 (stereo not given) [loxoprofen] 88.6
CCOc1cc2ncnc(Nc3cccc(Br)c3)c2cc1OCC [Compound 56] 92.6
NC(N)=NC(CCC(=O)O)C(=O)O (stereo not drawn) [alpha-Guanidinoglutaric acid] 92.6
O=C1OC(=CBr)CCC1c1cccc2ccccc12 (stereo not given) [Bromoenol lactone] 94.5
CN1CCN(c2c(F)cc3c(=O)c(C(=O)O)cn4c3c2SCC4)CC1 [Rufloxacin] 100
Cc1nc(C(=O)N2CCC[C@H]2Cc2nnc(-c3ccccc3)o2)c(-c2ccccc2F)s1 97.5
CCCCCN(CCCCC)C(=O)C(CCC(=O)O)NC(=O)c1ccc(Cl)c(Cl)c1 (stereo not given) [Lorglumide] 102
CCCCCC=CCC(O)C=CC=CC=CC(O)CCCC(=O)O [5(S),12(R)-DIHETE all trans] 99.7
O=[N+]([O-])c1cccc2c(Br)[nH]nc12 [3-Bromo-7-nitroindazole] 103
Cc1cnc(-c2cnc(NCCNc3ccc(C#N)cn3)nc2-c2ccc(Cl)cc2Cl)[nH]1 114
Nc1ccc(C(=O)Nc2cccc(-c3nc(N4CCOCC4)c4oc5ncccc5c4n3)c2)cn1 [PIKfyve Inhibitor] 112
CN1CCCC1c1cccnc1.O=C(O)C(O)C(O)C(=O)O.O=C(O)C(O)C(O)C(=O)O (single isomer, unassigned; (-)) [(-)-Nicotine hydrogen tartrate salt] 90
Clc1ccc(C(Cn2ccnc2)OCc2csc3c(Cl)cccc23)c(Cl)c1.O=[N+]([O-])O (stereo not given) 96.8
CC(C)Cc1ccc(C(C)C(=O)NO)cc1 (stereo not given) [Ibuproxam] 87.3
Cl.NCC1OC(C23CC4CC(CC(C4)C2)C3)Cc2c1ccc(O)c2O (stereo not given) 102
NCC1OC(OC2C(CO)OC(OC3C(O)C(N)CC(N)C3OC3OC(CO)C(O)C(O)C3N)C2O)C(N)C(O)C1O.O=S(=O)(O)O (stereo not given) [Paromomycin sulfate] 93.7
CCCCCCCCC=CCCCCCCCCCCCCC(=O)O [14(Z)-Tricosenoic acid] 100
CCN(CC)CCCC(C)Nc1ccnc2cc(Cl)ccc12 (stereo not given) [Chloroquine] 98.2
Cc1cc(C)c(NC(=O)CC(CC(=O)[O-])c2cccc3ccccc23)c(C(=O)N2CCC3(CCCC3)CC2)c1.[Na+] (stereo not given) 101
C[N+](C)(C)CCOC(=O)CCC(=O)OCC[N+](C)(C)C.[Cl-].[Cl-] [Succinylcholine chloride] 95.5
c1ccc(-c2ccc(C(c3ccccc3)n3ccnc3)cc2)cc1 (stereo not given) [Bifonazole] 86.2
COc1cc(Br)c(S(=O)(=O)Nc2ccc(Cl)c(O[C@@H]3CCN(C)C3)c2)cc1OC 94.8
Cn1cnc2c(NCc3ccccc3)nc(NCCO)nc21 [Olomoucine] 98.6
C[C@@H](Nc1ncnc2[nH]c(-c3ccc(O)cc3)cc12)c1ccccc1 108
CN(C)CCOC(=O)COc1ccc(Cl)cc1.Cl [Centrophenoxine hydrochloride] 103
C=CC1CN2CCC1CC2C(O)c1ccnc2ccc(OC)cc12.Cl.O.O (stereo not given) 98.1
CC1(C)CCC(C)(C)c2cc(C(=O)Nc3ccc(C(=O)O)cc3)ccc21 91.8
Cc1cc(C)c(S(=O)(=O)Nc2cccc(C(F)(F)F)c2)c(C)c1 105
NC(N)=NC(=O)c1nc(Cl)c(N2CCCCCC2)nc1N [5-(N,N-hexamethylene)amiloride] 113
CNCCC(Oc1ccccc1OC)c1ccccc1.Cl (stereo not given) [Nisoxetine hydrochloride] 99.4
CCCCCCCC(=O)OCC(CO)OC(=O)CCCCCCC (stereo not given) [1,2-Dioctanoyl-SN-glycerol] 92.3
CC(Oc1c(Cl)cccc1Cl)C1=NCCN1.Cl (stereo not given) [Lofexidine.HCl] 100
CC1=C(CC(=O)O)c2cc(F)ccc2C1=Cc1ccc(S(C)(=O)=O)cc1 [Sulindac sulfone] 100
Oc1cc(O)cc(/C=C/c2ccc(Br)cc2)c1 [5-[(E)-2-(4-bromophenyl)ethenyl]-1,3-benzenediol] 95.4
COc1ccc2c3c1OC1CC(O)C=CC31CCN(C)C2 (stereo not given) [Galanthamine] 94
CON=C(C(=O)NC1C(=O)N2C(C(=O)[O-])=C(CSc3nc(=O)c([O-])nn3C)CSC12)c1csc(N)n1.[Na+].[Na+] (stereo not given) [Ceftriaxone sodium] 99.3
CCCCCC=CCC=CC=CC=CC(SCC(N)C(=O)O)C(O)CCCC(=O)O (stereo not given) [Leukotriene E4] 92.6

H1.0 immunofluorescence intensity, active:
CC(C)c1[nH]n(-c2c(Cl)cccc2Cl)c2nc(Cc3ccc(OCCO)cc3)nc(=O)c1-2 [Cdk/Crk Inhibitor] 131
COc1ccc(/C=C2\COc3ccc(C)cc3C2=O)cc1O 126
COC(=O)Nc1nc2ccc(C(=O)c3ccccc3)cc2[nH]1 [Mebendazol] 188
